Measurements reported in PubChem BioAssay AID1159580 (chemical genetic matrix, 2015).
Values joined by “and” are separate entries in the source; they are usually repeats but may differ in a detail not shown here. Equal values may be shown once. Among all 5,500 compounds or so, about 2,000 (36%) were called active. Not shown: some 18% with an inconclusive outcome. Rule as the data show it: active = normalized growth mostly below about 0.91 (no sharp cut-off); inconclusive = no clear call, values can overlap the other calls; inactive = mostly above about 0.92. The list shows a part of the results.

Experiment: chemical genetic growth profiling, strain panel (AID 1159580);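 also: tested at 20 µM; growth read once vehicle control cultures reached saturation at 30 °C; 1 = growth at the plate median or of vehicle wells; lower values mean less growth of the strain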
Conditions: S. cerevisiae deletion strains, growth OD

Measured: normalized growth

CN1CCCN=C1COC(=O)C(O)(c1ccccc1)C1CCCCC1 (stereo unspecified)
inactive: locus YAL013W, strain DEP1, stronger effect = lower value 1.01 | locus YAL021C, strain ccr4, stronger effect = lower value 1 | locus YAL026C, strain drs2, stronger effect = lower value 0.993 | locus YAL030W, strain snc1, stronger effect = lower value 0.996 | locus YBL061C, strain skt5, stronger effect = lower value 0.987 | locus YBR009C, strain hhf1, stronger effect = lower value 0.994 | locus YBR021W, strain FUR4, stronger effect = lower value 1.03 | locus YBR023C, strain chs3, stronger effect = lower value 0.987 | locus YBR171W, strain sec66, stronger effect = lower value 0.993 | locus YBR229C, strain ROT2, stronger effect = lower value 1.01 | locus YBR231C, strain swc5, stronger effect = lower value 1 | locus YBR279W, strain paf1, stronger effect = lower value 0.993 | locus YCL011C, strain gbp2, stronger effect = lower value 1 | locus YCL016C, strain dcc1, stronger effect = lower value 0.991 | locus YCL029C, strain bik1, stronger effect = lower value 0.99 | locus YCL061C, strain MRC1, stronger effect = lower value 0.994 | locus YCL069W, strain vba3, stronger effect = lower value 0.997 | locus YCR088W, strain abp1, stronger effect = lower value 0.997 | locus YDL005C, strain med2, stronger effect = lower value 0.98 | locus YDL035C, strain GPR1, stronger effect = lower value 1 | locus YDL040C, strain nat1, stronger effect = lower value 0.998 | locus YDL074C, strain BRE1, stronger effect = lower value 1.01 | locus YDL101C, strain DUN1, stronger effect = lower value 1.01 | locus YDL134C, strain PPH21, stronger effect = lower value 1.02 | locus YDL185W, strain tfp1, stronger effect = lower value 1 | locus YDL192W, strain arf1, stronger effect = lower value 0.999 | locus YDR001C, strain nth1, stronger effect = lower value 0.995 | locus YDR069C, strain doa4, stronger effect = lower value 0.99 | locus YDR101C, strain arx1, stronger effect = lower value 0.968 | locus YDR137W, strain rgp1, stronger effect = lower value 0.99 | locus YDR150W, strain NUM1, stronger effect = lower value 1.01 | locus YDR159W, strain sac3, stronger effect = lower value 1 | locus YDR162C, strain NBP2, stronger effect = lower value 1 | locus YDR195W, strain ref2 0.993 | locus YDR297W, strain sur2, stronger effect = lower value 1 | locus YDR318W, strain mcm21, stronger effect = lower value 0.983 | locus YDR334W, strain swr1, stronger effect = lower value 0.989 | locus YDR335W, strain msn5, stronger effect = lower value 0.997 | locus YDR388W, stronger effect = lower value 0.989 | locus YDR392W, strain spt3, stronger effect = lower value 1 | locus YDR502C, strain sam2, stronger effect = lower value 0.994 | locus YEL003W, strain gim4, stronger effect = lower value 0.997 | locus YEL037C, strain rad23, stronger effect = lower value 0.991 | locus YEL061C, strain CIN8 (second series), stronger effect = lower value 0.999 | locus YEL061C, strain CIN8, stronger effect = lower value 1.01 | locus YER015W, strain faa2, stronger effect = lower value 0.978 | locus YER016W, strain bim1, stronger effect = lower value 0.994 | locus YER110C, stronger effect = lower value 0.991 | locus YER111C, strain swi4, stronger effect = lower value 0.995 | locus YER155C, strain BEM2 (second series), stronger effect = lower value 1.01 | locus YER155C, strain BEM2, stronger effect = lower value 1.03 | locus YER167W, strain BCK2, stronger effect = lower value 1.01 | locus YFR010W, strain ubp6, stronger effect = lower value 1.01 | locus YGL078C, strain dbp3, stronger effect = lower value 0.987 | locus YGL086W, strain mad1, stronger effect = lower value 0.992 | locus YGL167C, strain pmr1, stronger effect = lower value 0.987 | locus YGL173C, strain kem1, stronger effect = lower value 0.987 | locus YGL227W, strain vid30, stronger effect = lower value 0.993 | locus YGL240W, strain doc1, stronger effect = lower value 1 | locus YGL248W, strain PDE1, stronger effect = lower value 1.01 | locus YGL253W, strain hxk2, stronger effect = lower value 0.998 | locus YGR078C, strain PAC10, stronger effect = lower value 0.991 | locus YGR135W, strain pre9, stronger effect = lower value 0.978 | locus YGR229C, strain SMI1, stronger effect = lower value 0.99 | locus YGR252W, strain gcn5, stronger effect = lower value 1.05 | locus YHR013C, strain ard1, stronger effect = lower value 0.981 | locus YHR027C, strain rpn1, stronger effect = lower value 0.991 | locus YHR030C, strain SLT2, stronger effect = lower value 1.01 and 0.997 | locus YHR079C, strain IRE1 (second series), stronger effect = lower value 0.988 | locus YHR079C, strain IRE1, stronger effect = lower value 1.01 | locus YHR094C, strain hxt1, stronger effect = lower value 0.985 | locus YHR129C, strain ARP1, stronger effect = lower value 1.02 | locus YHR142W, strain chs7, stronger effect = lower value 0.998 | locus YHR200W, strain rpn10, stronger effect = lower value 0.993 | locus YIL066C, strain RNR3, stronger effect = lower value 1 | locus YIL073C, strain SPO22, stronger effect = lower value 0.999 | locus YIL125W, strain kgd1, stronger effect = lower value 0.998 | locus YIR030C, strain dcg1, stronger effect = lower value 0.985 | locus YJL092W, strain hpr5, stronger effect = lower value 0.997 | locus YJL095W, strain BCK1 (second series), stronger effect = lower value 0.998 | locus YJL095W, strain BCK1, stronger effect = lower value 1 and 1.01 | locus YJL115W, strain asf1, stronger effect = lower value 0.986 | locus YJL129C, strain trk1, stronger effect = lower value 1.02 | locus YJL134W, strain LCB3, stronger effect = lower value 1.01 | locus YJL154C, strain vps35, stronger effect = lower value 0.996 | locus YJL166W, strain qcr8, stronger effect = lower value 0.99 | locus YJL168C, strain set2, stronger effect = lower value 0.992 | locus YJL187C, strain SWE1 (second series), stronger effect = lower value 1.01 | locus YJL187C, strain SWE1, stronger effect = lower value 0.999 | locus YJR043C, strain POL32, stronger effect = lower value 1 | locus YJR066W, strain TOR1, stronger effect = lower value 0.952
